The supplement of paper PMC12636033
± gives the standard deviation of the averaged measurements. The full ranking holds about 33,000 sequences; the median of “E-score (rank enrichment, -0.5 to 0.5)” is about -0.0068, and the highest 2% start at about 0.24. For the sample, the highest values were picked, then their nearest neighbours and some sequences at random.

test system: muMax20 (Max(13-93) K31hArg/K57hArg, M65Nle); assay: PBM 8-mer E-score (E-score (rank enrichment, -0.5 to 0.5)); higher = stronger preferential binding
Description: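 Protein binding microarray (universal PBM chip covering all 10-mers in fixed probe flanks) with chemically synthesized human Max(13-93) bHLH-LZ analogs (not full-length Max) bearing noncanonical residues (hArg, Tha, Aib, Nle at 65) and aromatic Cys staples. Read-out per 8-mer (and its reverse complement): E-score (rank-based enrichment, -0.5 to 0.5) and Z-score of median probe intensity.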

Sequence	PBM 8-mer E-score
CGCATTAA	-0.00237 ± 0.005
ACCATGCA	0.28 ± 0.096
ACGTGTTC	0.292 ± 0.0076
AATATATG	0.208 ± 0.089
AAACATGG	0.178 ± 0.064
ACACCCGG	-0.144 ± 0.016
ACTCGCTA	-0.111 ± 0.17
CTACTAAC	0.237 ± 0.013
ATATTGAC	0.0428 ± 0.0027
TCGAACGA	0.0488 ± 0.053
GTAACAAA	0.197 ± 0.067
AAAGATAA	0.2372 ± 0.001
CCTCCGAA	-0.0791 ± 0.039
AAAAACGG	-0.048 ± 0.14
GAACCTAC	-0.16 ± 0.037
ACTAACAC	0.0454 ± 0.029
CTATAACC	0.0519 ± 0.0013
CCCACAAA	0.183 ± 0.015
GAACGAAA	0.0569 ± 0.079
ATATTAGA	0.302 ± 0.026
CCCCACCC	0.165 ± 0.027
CGTGCTCA	0.162 ± 0.051

Sequence	PBM 8-mer E-score
GTTACCTA	0.0231 ± 0.039
AATACCTA	0.214 ± 0.067
ATGTCCGC	-0.126 ± 0.088
CAAATACC	0.0739 ± 0.027
CAGTGCAC	-0.103 ± 0.061
GATTATTA	0.118 ± 0.064
AAAAAACC	0.2 ± 0.036
CTATTAAA	0.159 ± 0.025
ATGTAATA	0.2587 ± 0.0011
ACATGAGA	0.253 ± 0.039
GTTATTTA	0.222 ± 0.014
TATGGTAA	0.108 ± 0.0077
ACACATAG	-0.0133 ± 0.049
GTGTTATA	0.2767 ± 0.0021
ACGTGGCT	0.249 ± 0.1
GTATGGGA	-0.111 ± 0.019
GTTCACAA	-0.0567 ± 0.038
AATAGGTG	0.119 ± 0.0048
GAATAACA	0.175 ± 0.11
ATCACATG	0.296 ± 0.11
AATAATGG	0.0129 ± 0.086
AAACGGCT	-0.0843 ± 0.069

Sequence	PBM 8-mer E-score
CATGTTTA	0.249 ± 0.0042
AGCGTTGC	-0.0889 ± 0.092
ACATTATA	0.21 ± 0.031
GATTGCCA	-0.0436 ± 0.034
AAGAAAGA	-0.00904 ± 0.054
AATTAGCA	0.159 ± 0.046
AACGGCTG	-0.184 ± 0.1
CTATATTC	0.262 ± 0.052
GAGTCGGC	-0.146 ± 0.055
CCGTTTGA	-0.202 ± 0.057
ACACCGAT	-0.183 ± 0.16
AACTCCAG	-0.117 ± 0.049
CAATCACC	0.139 ± 0.013
AGCATGTC	0.0591 ± 0.078
GAGTCGTA	0.0328 ± 0.034
GTTTTATA	0.261 ± 0.059
CAATTCAA	0.0283 ± 0.0014
AATAAACC	0.175 ± 0.022
AAATGTAA	0.157 ± 0.049
GCACATGA	0.256 ± 0.095
AATGGTAA	0.27 ± 0.071
CCCGTGTC	-0.147 ± 0.032

Sequence	PBM 8-mer E-score
AGAATATG	0.227 ± 0.029
CTTAGTTA	0.0136 ± 0.12
ACAATAAG	0.21 ± 0.021
AACTCAGT	-0.0615 ± 0.032
ATTACTCC	0.182 ± 0.07
ATACACAT	0.318 ± 0.0071
AACTTACG	0.0512 ± 0.088
CCATATAA	0.225 ± 0.044
ATCTGTAC	0.157 ± 0.1
ACGTTATC	0.0863 ± 0.046
CACATACC	-0.0465 ± 0.058
ACATGAGT	0.0854 ± 0.027
AAAATTTG	0.12 ± 0.17
CACAAATA	0.185 ± 0.02
GGGGCGGA	0.0311 ± 0.065
CTATAAAA	0.0172 ± 0.079
ATCACGTC	0.182 ± 0.045
GCCCACCA	-0.032 ± 0.095
CGTTACCA	0.124 ± 0.012
CGGTCCTA	-0.17 ± 0.11
